This is an account of results in PubChem BioAssay (NCI).

Compounds without any hit were thinned out: in the full panel of roughly 79,000, 15% have a hit. The source made the active and inactive calls. No stated cut-off is given here; in the data, active means growth inhibition above about 70%; inactive means the rest.

The experiment can be described thus: NCI Yeast Anticancer Drug Screen. Data for the mlh1 rad18 strain (AID 175). Conditions: S. cerevisiae mlh1 rad18 strain growth inhibition; at 50.0 µM; hits give high values. The protocol:
Growth inhibition of yeast strains with defined genetic alterations is measured as a screen for potential anti-cancer activity. Selected strains with alterations in DNA damage repair or cell cycle control were exposed to compounds and growth inhibition was measured relative to vehicle treated controls. The strain used in this assay is mlh1 rad18
Regarding `COc1cc2c(cc1OC)C(c1ccc(O)c(O)c1)CNC2` (stereo not given), the growth inhibition was -5.3% (inactive). To `COc1ccc(CCN)cc1OC` belongs -24.2% (inactive).

Regarding `O=[As]c1ccc(C(=O)Cl)cc1` (stereo not given), the growth inhibition is 0.45% (inactive).

In the case of `CO[C@@]12[C@@H]3N[C@@H]3CN1C1=C(C(=O)C(NCCC#N)=C(C)C1=O)[C@@H]2COC(N)=O`, the growth inhibition was 55.6% (inactive).

In the case of `CCOP(=S)(OCC)OP(=S)(OCC)OCC`, the growth inhibition is -42.1% (inactive).

On to `O=[N+]([O-])C1(Cl)CCC(Cl)([N+](=O)[O-])CC1` (stereo not given), for which the growth inhibition is -18.3% (inactive). Consider `[N-]=[N+]=CC(=O)c1ccc(Cl)cc1`, for which the growth inhibition is 52.2% (inactive). As to `CN1CCc2cc3c(cc2[C@H]1[C@@H]1OC(=O)c2c1ccc1c2OCO1)OCO3`, the growth inhibition was -41% (inactive). To `O=C(Cc1ccc(N(CCCl)CCCl)cc1)NC1CCCC1` belongs 18.1% (inactive); to `C=C1C(=O)OC2CCN3CC=C(COC(=O)C(C)(O)C4(CO4)C1C)C23` (stereo not given), -59.5% (inactive); to `O=C1NC(=O)C(O)(Cc2ccccn2)C(=O)N1`, -6.65% (inactive). Take `CCOC(=O)NP(=O)(Nc1ccc(C)cc1)Nc1ccc(C)cc1`: the growth inhibition was -1.45% (inactive). On to `CS(=O)(=O)NC(=NCCOS(C)(=O)=O)N[N+](=O)[O-]`, for which the growth inhibition was 11.8% (inactive). To `CCOC(OCC)c1ccc2c(c1)OCO2` belongs 11.8% (inactive); to `Clc1ccc(N=c2ccc3ccccc3[oH+]2)cc1.Clc1ccc(N=c2ccc3ccccc3[oH+]2)cc1.[Co]`, 15.6% (inactive); to `O=C(c1ccccc1)C1NC1c1ccccc1` (stereo not given), 10.2% (inactive). Regarding `C1=CC2C=CC(C=C1)[PH+]2c1ccccc1.C1=CC2C=CC(C=C1)[PH+]2c1ccccc1.[C-]#[O+].[C-]#[O+].[C-]#[O+].[Fe]` (stereo not given), the growth inhibition is -4.85% (inactive). Turning to `O=C1c2ccccc2C(=O)c2ccccc21`, the growth inhibition was 47.5% (inactive).

Turning to `O=[N+]([O-])c1cc(S(=O)(=O)F)cc(Cl)c1O`, the growth inhibition is 8.45% (inactive). For the compound `CN=c1ssc(/N=C(\SC)N(C)C)[n+]1C`, the growth inhibition was 3.05% (inactive).

Regarding `N/C(=N\NC(=O)c1ccc([N+](=O)[O-])cc1)N[N+](=O)[O-]`, the growth inhibition was 1.75% (inactive). On to `NC1=NC(N)=N1`, for which the growth inhibition was -13.2% (inactive). To `O=C/C=C/c1ccccc1.[Fe+2].[c-]1[c-][c-][cH-][c-]1.[c-]1[c-][c-][cH-][c-]1` belongs 0.4% (inactive); to `CCOC(=O)c1c(SC)nc(-c2ccc(Cl)cc2)sc1=N`, -19.7% (inactive). To `O.O=[N+]([O-])O.[NH2-].[NH2-].[Pt+2]` belongs 31.4% (inactive).

Regarding `CC(Oc1ccc([N+](=O)[O-])cc1Cl)C(=O)Nc1ccc(S(=O)(=O)F)cc1` (stereo not given), the growth inhibition is -12.6% (inactive). Regarding `C/C=C\C(C)=C/C(C)C(=O)CC(O)CC1CC(=O)NC(=O)C1` (stereo not given), the growth inhibition was 13.3% (inactive).

For the compound `Cc1ccc(N[N+](=O)[O-])nc1`, the growth inhibition is 14% (inactive). Take `c1cc2c(cc1[C@@H]1OC[C@@H]3[C@H]1CO[C@H]3c1ccc3c(c1)OCO3)OCO2`: the growth inhibition is 6.15% (inactive). The result for `CC(CO)([N+](=O)[O-])[N+](=O)[O-]` reads 7.35% (inactive); that for `Oc1ccc(CC2NCCc3cc(O)c(O)cc32)cc1O` (stereo not given), 23.1% (inactive); that for `O=P(Oc1ccccc1)(Oc1ccccc1)C(O)c1ccccc1` (stereo not given), -2% (inactive). Turning to `Cc1ccc(C(=O)CN)cc1`, the growth inhibition was -9.5% (inactive). Turning to `O=C(O)C1C2Cc3ccccc3C1c1ccccc12` (stereo not given), the growth inhibition was -10% (inactive). The result for `c1ccc(N2CCN(c3ccccc3)CC2)cc1` reads 13.8% (inactive); that for `[Se]=[Mo]=[Se]`, -33.9% (inactive).

In the case of `N=C(N)N.[O]=[Cr](=[O])([OH])[OH]`, the growth inhibition is 30.6% (inactive). To `CCC(O)C[As](=O)(O)c1ccccc1OC` (stereo not given) belongs -1.65% (inactive); to `CC(C)c1ccc(CCN)cc1`, -6.1% (inactive). The result for `CCOP12(OCC)NC(=O)OC1(C(F)(F)F)c1ccccc1O2` (stereo not given) reads -36.4% (inactive).
